From the supplement of paper PMC6555819

Each sequence was assayed on VDR homodimer (NR concentration 270 nM) (assay: PBM binding z-score (relative to random genomic background probes); higher = stronger binding; sequences stand for … in GC…GCGATTGACAGCGTAGAATGAAGG).
Procedure, shortened: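 The probes on custom Agilent 4×180K protein-binding microarrays were double-stranded, with 34-nt variable regions bearing direct-repeat seeds, single-nucleotide variants, half-site ablations and random human genomic background sequences. Incubation lasted 1 h with ligand-free nuclear receptor dimers in PBS pH 7.4, 2% milk, 0.02% Triton X-100, 1 mM DTT, 0.2 mg/mL BSA and 0.4 mg/ml salmon testes DNA. Antibodies against each partner (one per run) detected bound dimers, and fluorescence scans were regression-normalized. Binding z-scores take the random background probes as reference.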

Row | Sequence | PBM binding z-score
1 | TTACCAAGATGAGCTGAGGTCGTTGATCCAACTC | 2.02
2 | CTCAAAAGGTCGTGCTCAGGTGAGTATACCAAAC | 0.794
3 | TCGAGTAGGTTATCAATGGGGCATTCAGCTTTCT | -0.119
4 | CGAACTAGGTGAGAACAGGACAGTGAAGGATGAT | 0.286
5 | GATAGAGGGTCAGCTAGAGGCCAGAGTATGGAAA | 0.387
6 | CGAACTAGGTCTGAACAGGACAGTGAAGGATGAT | -0.4
7 | TCTTGGAGATCAAGCAGGTTAAGAAAGCCTGAGT | 0.0474
8 | CTCGAAAAGTCGTGCTCAGGTGAGTATACCAAAC | -0.43
9 | GCTAGTTGGTCAGTAAAAGGTCAGACACCGGTCG | 0.607
10 | CCTATTAGTTGACCATAGGGGCAACCGAAGCTCG | 0.581
11 | TCATATAGCTAAACAGGTGAAAGTCCGTAAGTTA | 0.105
12 | ATTTACGGGTCAACGAGGTTATAGCACGCGTATA | 4.5
13 | ACTATTAGTTGAGACGAAGGCAACCGATAGGTTG | -0.261
14 | ATCGAAAGGTCGTGAGGTGAGTGTACAGAAAGGC | 1.41
15 | TCGAGTAGGTTAGGGGCCTTCAGAATGGCGTCGA | -0.468
16 | CAAACTAGGTCACGAAAGATCAAAGTCGAATGAC | 0.583
17 | AGCACGAGGGCAATGAGTTGATAGCACGGGTGGC | 3.16
18 | TATACAGGGTCAAAGGCCAGCGTACGAATGTCGA | 2.16
